Screening data from PubChem.
A selection: hits, their analogues and other compounds. The true share with any hit is near 22%.
LmPK inh: LmPK (Leishmania mexicana) enzyme inhibition; Q27686; purified LmPK, Kinase-Glo ATP luminescence, 1 h; Potency, µM (highest dose often 57.5 µM), for the others: at the top dose activity change, negative = inhibition, hits mostly inhibitors; 290,000 tested, 0.37% active; AID 1721; also: potency is read from the fitted curve at half-maximal effect; % is scaled to controls: 0 for no effect and ±100 for the full control effect
Target sequence (Q27686 whole entry, looked up): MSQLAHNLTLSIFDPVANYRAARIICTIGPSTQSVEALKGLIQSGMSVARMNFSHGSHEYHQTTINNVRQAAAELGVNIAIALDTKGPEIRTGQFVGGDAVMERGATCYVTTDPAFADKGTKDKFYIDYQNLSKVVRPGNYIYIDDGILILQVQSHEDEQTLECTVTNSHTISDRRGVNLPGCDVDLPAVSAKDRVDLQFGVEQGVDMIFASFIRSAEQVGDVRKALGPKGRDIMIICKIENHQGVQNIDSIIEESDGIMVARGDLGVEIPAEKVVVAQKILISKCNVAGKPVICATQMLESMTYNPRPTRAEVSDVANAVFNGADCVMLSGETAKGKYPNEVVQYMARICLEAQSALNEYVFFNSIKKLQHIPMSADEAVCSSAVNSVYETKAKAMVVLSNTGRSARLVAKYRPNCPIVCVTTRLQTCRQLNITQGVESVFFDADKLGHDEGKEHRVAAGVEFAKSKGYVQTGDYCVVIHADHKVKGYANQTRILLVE
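Purified LmPK (0.1 nM) converted ADP (0.1 mM) to ATP with PEP (0.5 mM) in imidazole buffer pH 7.2 with KCl and MgCl2, 1 h at room temperature. ATP was read by Kinase-Glo luminescence; data normalized to uninhibited and no-enzyme controls.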
Pf growth 96h: P. falciparum growth inhibition at 96 hour, primary screen for plastid delayed-death inhibitors; Potency, µM (highest dose often 28.7 µM), for the others: top-dose activity change, negative = inhibition, usual class: inhibitors; AID 504834; 320,000 tested, 6.9% active; P. falciparum luciferase reporter growth, 96 h; also: potency is read from the fitted curve at half-maximal effect; % is scaled to controls: 0 for no effect and ±100 for the full control effect
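Delayed-death screen, second-generation endpoint: infected erythrocytes, 2% hematocrit, 0.05% parasitemia final; 96 hours at 37 C, 5% CO2; luciferase detection reagent; luminescence decrease equals reduced growth.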
Pf growth 48h: inhibits P. falciparum growth in the first generation, 48 h | Potency, µM (highest dose often 28.7 µM), without a hit: at the top dose activity change, negative = inhibition, hits mostly inhibitors | 310,000 tested, 5.9% active | P. falciparum luciferase growth in erythrocytes, 48 h; also: potency is read from the fitted curve at half-maximal effect; % is scaled to controls: 0 for no effect and ±100 for the full control effect
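Luciferase-expressing P. falciparum in infected erythrocytes (2% hematocrit, 0.1% parasitemia final) in RPMI 1640/0.5% Albumax were exposed to compound for 48 hours at 37 C, 5% CO2; growth read as luminescence.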
Cycloheximide cs: affects cycloheximide protein synthesis inhibition readout, counter-screen; max response, %; cell reporter, cycloheximide protein synthesis inhibition counterscreen; 300,000 tested, 12% active; in the data active = max response mostly above about 13%, no sharp cut-off; inactive = mostly below about 14%; also: read at 38.3 µM for the half of the compounds with a filed dose; 0% is about no effect
Shiga inhibitor: inhibitors of Shiga toxin in Vero cells | inhibition, % at 38.7 µM | AID 2315 | Vero cells, Shiga toxin protein synthesis inhibition reporter | 290,000 tested, 9.2% active; in the data active = inhibition mostly above about 28%, no sharp cut-off; inactive = mostly below about 43%; also: 0% is about no effect
Active calls of the source: *; ? = inconclusive; . = no result shown; + = active, no number; [ ] = remark or other dose. Unless noted, calls follow the shape of the dose curve; as a rule, active = well fitted inhibition curve with a large enough effect; inconclusive = small, poorly fitted or top-dose-only effect, or another doubt; inactive = no such curve, though single readings can be large or run the other way.

SMILES	LmPK inh	Pf growth 96h	Pf growth 48h	Cycloheximide cs	Shiga inhibitor
CS(=O)(=O)N1CCC(C(=O)Nc2cc(Cl)cc(Cl)c2)CC1	-8%	-2%	22%	-7	-18
COc1cccc(N2C(=O)CN(Cc3ccc(OC)c(OC)c3)C2=S)c1	2%	?	1.5µM*	5	-13
COc1ccc(NC(=O)CN(C)C(=O)CSc2nc3ccccc3s2)cc1	.	0%	-6%	.	.
COc1ccc(C2Cc3ccccc3C(=O)O2)cc1 (centres undefined)	3%	-13%	26%	19	+
CCn1c(/C=C/c2ccccc2)nc2ccccc21	22µM*	-79%	266%	33*	62*
COc1ccc(Cn2ncc3c4sc(C)cc4n(C)c3c2=O)cc1F	.	.	.	4	14
O=c1ccc(-c2ccc([N+](=O)[O-])cc2)nn1-c1ccccc1	0%	-16%	5%	-2	-5
COC(=O)c1cccc(C23CC4(C2)[C@H](CN(Cc2ccc(-c5ccccc5)cc2)[C@@H]4c2ccccc2)C3c2ccc(C(F)(F)F)cc2)c1 (some centres undefined)	2%	?	?	-3	2
Cc1ccccc1C(=O)NNS(=O)(=O)c1cccc([N+](=O)[O-])c1	6%	0%	20%	-1	-8
Cc1ccc(C2=CC(c3ccc(N(C)C)cc3)n3nnnc3N2)cc1 (centres undefined)	6%	-3%	.	26*	24
Cc1ccccc1OCCCC(=O)Nc1ccc(N2CCOCC2)cc1	2%	27%	-22%	2	-4
COc1ccc(NC(=O)c2nnn(CC(=O)Nc3ccc4c(c3)OCO4)c2N)cc1OC	2%	?	31%	3	3
COc1cc(C(=O)N/N=C/c2ccc3c(c2)c2ccccc2n3C)ccc1O	3%	9.3µM*	4.7µM*	11	9
CCCOCC(O)CC(Cc1ccccc1)C(=O)NN (centres undefined)	1%	27%	1%	-3	-26
CCOc1ccccc1N1C(=O)c2ccc(S(=O)(=O)c3ccc(C(=O)O)cc3)cc2C1=O	1%	0.17µM*	20%	-5	-15
Cc1cc(C)n(-c2ccc(C(=O)Nc3cccc(S(=O)(=O)N(C)C)c3)cc2)n1	0%	?	-30%	-4	-14
CCCCNC(=S)Nc1ccccc1F	2%	13%	13%	10	-14
CC(=C/c1ccccc1)/C=N/Nc1nc(N2CCCCC2)nc(N2CCCCC2)n1	-1%	?	3%	-1	-10
CCOC(=O)c1cnc2c(C(=O)OC)cccc2c1NCc1ccco1	2%	.	?	6	-9
CCN(CC)c1ccc(NC(=O)c2cnn(CC)c2)cc1	-7%	?	?	44*	100*
CCOc1ccc(C(=O)n2cc(C(=O)OC)c3ccccc32)cc1	-5%	4%	3%	-3	16
O=C(CN1CCSC1=O)Nc1ccc(N2CCOCC2)cc1	.	46%	81%	.	.
O=C1CCCN1c1ccc(S(=O)(=O)NCCOc2ccccc2)cc1	1%	?	-27%	-2	-2
COCCN(C(=O)CCc1ccccc1OC)c1nnc(-c2cccnc2)s1	-3%	?	?	1	-13
Cc1cc(C(=O)NCCC2=CCCCC2)c(C)o1	-2%	?	202%	39*	117*
SMILES	LmPK inh	Pf growth 96h	Pf growth 48h	Cycloheximide cs	Shiga inhibitor
COc1cc(C#N)ccc1OCC(=O)N1CCc2ccccc2C1	2%	-7%	-6%	-3	-1
Cc1nn2c(N3CCN(c4ccccn4)CC3)cc(C(C)C)nc2c1-c1ccccc1	5%	?	3.3µM*	-2	20
NS(=O)(=O)c1ccc(NC(=O)/C(=C/c2ccncc2)NC(=O)c2ccccc2)cc1	4%	-27%	1%	-3	-6
COc1ccc(CCC(=O)N2CCN(C(=O)c3ccccc3)CC2)cc1	-4%	-10%	-1%	-2	-5
Cc1ccc(NC(=S)Nc2cc(C)on2)cc1	-4%	156%	118%	48*	67*
COc1ccc(-c2cc(C3C4C=CCC(C)C4C(=O)N3Cc3ccccc3)ccc2F)cc1 (centres undefined)	.	.	.	14	8
O=C(Nc1nc(=O)c2ccccc2s1)c1ccc(Cl)cc1	-3%	36%	76%	19*	34
COc1cc2c(cc1OC)n(CC(=O)NC1CCCCCC1)n1c(C)cc(=O)nc21	6%	5.9µM*	19%	14	-4
O=c1ncn(-c2ccccc2F)c2ncccc12	-5%	81%	49%	9	26
Oc1ccc(N2CCN(C(=S)NCCc3ccccc3)CC2)cc1	-17%	139%	?	24*	9
Cc1cc(C(N)=O)c2ccccc2n1	2%	?	10%	-1	-17
COc1ccccc1Oc1ccnc2cc(Cl)ccc12	-1%	?	?	1	-8
COc1ccc(-c2nc3cc(C)ccn3c2NCc2ccc3c(c2)OCO3)cc1	1%	20%	?	27*	133*
Clc1ccccc1Cc1noc(CN2CCN3CCCC3C2)n1 (centres undefined)	0%	2.9µM*	?	8	-6
Cc1cc(F)ccc1N1CCC(N2CCN(C(C)C)C(CCO)C2)CC1 (centres undefined)	6%	10µM*	-21%	0	-11
O=C1C(Cl)=C(N2CCOCC2)C(=O)N1CCc1ccccc1	-1%	?	106%	47*	133*
COc1ccccc1NC(=O)c1ccccc1-c1nc(-c2ccccc2OC)no1	-11%	.	?	21*	24
CC1=C(C(=O)OC(C)C)C(c2cccc([N+](=O)[O-])c2)C(C(=O)OC2CN(C(c3ccccc3)c3ccccc3)C2)=C(N)N1 (centres undefined)	.	-3%	7.6µM*	.	.
Cc1ccc(C(c2nnnn2C2CCCC2)N2CCc3ccccc32)cc1 (centres undefined)	0%	26%	?	22*	9
COc1ccc(NC(C)=O)cc1NC(=O)c1ccc(Cl)cc1	-1%	1%	19%	7	18
O=C1c2ccccc2C(O)N1c1ccc(Cl)cc1 (centres undefined)	-2%	?	.	-1	26
CC(C)(C)c1cc(NC(=O)Nc2ccc(Cl)cc2Cl)no1	3%	-21%	?	19*	78*
Clc1ccccc1OCc1nc(-c2ccccn2)no1	?	.	293%	33*	70*
CN(Cc1ccco1)Cc1ccc(O)c2ncccc12	.	10µM*	?	.	.
CC(C)(C)n1cccc1/C=C1\C(=O)NC(=O)N(c2ccccc2)C1=O	-5%	10µM*	-7%	10	16
CC(=O)Nc1ccc(-c2csc(Nc3ccc(S(N)(=O)=O)cc3)n2)cc1	2%	-1%	?	6	-7
CC1CCC(NC(=O)CCS(=O)(=O)c2ccc3c(c2)CCN3C(=O)C2CC2)CC1 (centres undefined)	6%	72%	-8%	-1	-7
CCOC(=O)c1ccc(NS(=O)(=O)c2c(C)[nH]c(C)c2C(=O)N2CCCCC2)cc1	-3%	-10%	?	0	-6
CCN(CC(=O)Nc1ccc2c(c1)OCCO2)C(=O)CSCC(=O)Nc1ccc(C)cc1	.	17%	?	.	.
